Source: PubChem BioAssay (several laboratories)
A selection: hits, their analogues and other compounds. The true share with any hit is near 2.4%.
Yeast superoxide: yeast age-related superoxide inhibition as caloric restriction mimetic; S. cerevisiae aged cells, superoxide DHE fluorescence; hits give low values; superoxide response (% of plate mean), % at 10 µM; 330,000 tested, 0.18% active;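 active = superoxide response under a set limit, about three screen SD below normal, cut at about 65% in these data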;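 also: yeast aged for seven days with compound at 30 °C before DHE staining; 100% = average MFI of all compound-treated wells on the plate with controls excluded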
M18AAP inhibitor: PfM18AAP enzyme inhibition. AID 1822. inhibition, % at 7.35 µM. 290,000 tested, 1.2% active. recombinant PfM18AAP, H-Glu-NHMec fluorogenic cleavage;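 active = inhibition above the campaign mean inhibition over all tested compounds plus 3 SD, cut at about 28% in these data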;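 also: 0% = plate median of test compound wells and 100% = 2 mM ZnCl2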
PfGluPho inh: PfG6PD (Plasmodium falciparum) enzyme inhibition; PfGluPho enzyme, NADPH resazurin-diaphorase fluorescence; inhibition, % at 20 µM; 350,000 tested, 0.78% active;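 active = inhibition reaching at least a set limit at 20 µM in the primary screen, cut at about 59% in these data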;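 also: 0% = DMSO wells with substrate and 100% = DMSO wells lacking glucose-6-phosphate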
A3G deaminase: inhibitors of human APOBEC3G DNA deaminase | Q9HC16 | recombinant A3G, ssDNA deamination FAM/TAMRA fluorescence | inhibition, % at 20 µM | 330,000 tested, 0.28% active;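 active = inhibition of at least 40% at 20 µM, with no more than 30% in the related APOBEC3A deaminase screen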;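 also: plate controls were DMSO wells with A3G for no effect and wells lacking A3G enzyme for full effect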
Target sequence (Q9HC16 whole entry, looked up): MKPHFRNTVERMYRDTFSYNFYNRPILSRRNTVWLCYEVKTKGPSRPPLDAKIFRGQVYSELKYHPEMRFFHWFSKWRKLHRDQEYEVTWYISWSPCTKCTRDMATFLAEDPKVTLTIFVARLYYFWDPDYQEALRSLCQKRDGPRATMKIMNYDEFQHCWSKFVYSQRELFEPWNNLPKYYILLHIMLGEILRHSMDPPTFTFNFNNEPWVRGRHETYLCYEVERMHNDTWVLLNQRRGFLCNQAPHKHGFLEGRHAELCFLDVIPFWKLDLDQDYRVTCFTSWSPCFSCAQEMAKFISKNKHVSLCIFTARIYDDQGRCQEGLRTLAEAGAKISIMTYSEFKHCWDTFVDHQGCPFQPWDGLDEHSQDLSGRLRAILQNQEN
A3A deaminase: blocks human APOBEC3A ssDNA deamination; P31941; recombinant A3A, FAM/TAMRA ssDNA deamination fluorescence; inhibition, % at 20 µM; 330,000 tested, 0.41% active;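 active = at least 40% inhibition at 20 µM here, with at most 30% in a related deaminase screen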;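 also: plate controls were A3A with DMSO for no effect and wells lacking A3A enzyme for full effect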
Target sequence (P31941 whole entry, looked up): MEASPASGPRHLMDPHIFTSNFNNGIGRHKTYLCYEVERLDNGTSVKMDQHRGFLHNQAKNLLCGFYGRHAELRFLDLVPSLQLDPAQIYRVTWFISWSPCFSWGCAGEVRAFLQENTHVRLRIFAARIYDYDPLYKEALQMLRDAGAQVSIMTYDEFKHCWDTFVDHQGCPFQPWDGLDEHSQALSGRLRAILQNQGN
A3G conf: APOBEC3G (human) deaminase inhibition, confirmed; shares compounds with A3G deaminase; recombinant A3G ssDNA deaminase, UDG/FAM-TAMRA fluorescence; inhibition, % at 20 µM; 890 tested, 72% active; AID 493152;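 active = inhibition reaching a set limit in any replicate at 20 µM, the limit being 80% of the first screen's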
UDG ctr A3G: inhibits E. coli UDG, flagging false APOBEC3G inhibitors | 710 tested, under 10 active | inhibition, % at 20 µM | shares compounds with A3G deaminase | UDG counterscreen, FAM/TAMRA oligo fluorescence;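 active = compounds giving 40% or more inhibition at 20 µM in any one of the three replicates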;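 also: plate controls were DMSO wells with UDG and oligo for no effect and DMSO wells lacking both for full effect; inhibitors lower the FAM signal released by uracil excision and alkaline cleavage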
PfGluPho conf: confirmation of Plasmodium falciparum G6PD inhibitors. shares compounds with PfGluPho inh. recombinant PfGluPho, NADPH-diaphorase-resazurin fluorescence. inhibition, % at 20 µM. 2,400 tested, 34% active. AID 504753;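 active = inhibition of at least 50% at 20 µM in any single replicate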;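 also: 0% = DMSO with substrate and 100% = DMSO lacking glucose-6-phosphate substrate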
Diaphorase 10uM: inhibits diaphorase or oxidizes, flagging false PfG6PD hits; shares compounds with PfGluPho inh; diaphorase-coupled resazurin reduction, fluorescence, NADPH 10 uM; inhibition, % at 20 µM; 820 tested, 39% active; AID 504862;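 active = average inhibition reaching 50% or more with the compound at 20 µM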;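 also: resorufin red fluorescence formed as diaphorase reduces resazurin using NADPH; 0% = DMSO with enzyme and 100% = DMSO without enzyme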
Diaphorase 30uM: counter-screen for P. falciparum G6PD inhibitors: diaphorase inhibitors, oxidizers. inhibition, % at 20 µM. 820 tested, 29% active. shares compounds with PfGluPho inh. Diaphorase/resazurin coupled assay, resorufin fluorescence, 30 uM NADPH. AID 504863;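 active = inhibition averaging 50% or more, tested at 20 µM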;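 also: 0% = DMSO with enzyme and 100% = DMSO wells lacking diaphorase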
The depositor's hits bear a star; nt = no result shown; ! = not confirmed by another sample.

SMILES	Yeast superoxide	M18AAP inhibitor	PfGluPho inh	A3G deaminase	A3A deaminase	PfGluPho conf	others
CC1CCN(C(CC(=O)c2ccccc2)C(=O)c2ccccc2)CC1 (stereo not given)	nt	nt	94.3*	nt	nt	0.1
COc1ccc(OC)c(N2C(=O)NC(=O)/C(=C/c3ccc([N+](=O)[O-])s3)C2=O)c1	75.7	3.4	62.4*	13.5	24.4	38.3
C[C@]12CC[C@H](O)C[C@@H]1CC[C@@H]1[C@@H]2CC[C@]2(C)C(=O)CC[C@@H]12	70.3	3.4	5.7	-0.7	1.9	nt
COC(=O)c1cn(C(=O)c2cccc3ccccc23)c2ccccc12	98.6	4.6	24.4	-2.0	3.6	nt
O=C1C(=O)c2cccc3cccc1c23	111.5	4.2	0.1	-1.7	1.8	nt
COC(=O)C12CCc3c(ccc4cc(OC)ccc34)C1=CC(=O)C2 (stereo not given)	nt	nt	71.3*	nt	nt	28.1
CN1CC(C#N)C2(O)c3ccccc3CCC2C1 (stereo not given)	103.5	-6.0	-12.9	-4.9	-4.5	nt
c1ccc(CCNCc2cccs2)cc1	101.0	1.8	5.2	-3.0	-2.3	nt
C[C@]12CCC(=O)C=C1CCC1C2CC[C@@]2(C)C1CC[C@@H]2O (stereo not given in full)	91.7	nt	1.3	-1.5	-3.6	nt
Oc1ccc(O)c2c1C1(Cl)C(Cl)=C(Cl)C2(Cl)C1(Cl)Cl	nt	nt	73.3*	nt	nt	12.4
O=C1Nc2ccc(Br)cc2C(c2ccc(Cl)cc2)=NC1O (stereo not given)	94.6	0.8	99.5*	1.4	1.5	75.1*	Diaphorase 10uM=83.3*;Diaphorase 30uM=66.8*
CCCC(=O)NC1=C(N2CC2)C(=O)C(NC(=O)CCC)=C(N2CC2)C1=O	nt	nt	81.2*	nt	nt	93.5*	Diaphorase 10uM=84.9*;Diaphorase 30uM=81.5*
Cc1nn(CCC#N)c2c1P(=S)(N1CCCC1)OC(c1ccc(F)cc1)=N2 (stereo not given)	115.2	8.2	65.4*	66.9*	2.3	nt	A3G conf=67.2*
COC(=O)C1=C(C(=O)OC)SC2(S1)C(C(=O)OC)=C(C(=O)OC)Sc1c2ssc1=O	nt	nt	86.4*	nt	nt	60.3*	Diaphorase 10uM=-2.4;Diaphorase 30uM=-3.3
CC(C)(C)C(=O)O[C@H]1CC[C@@]2(C)C(=CC(=O)C3C2CC[C@]2(C)C(=O)[C@@H](F)CC32)C1 (stereo not given in full)	95.5	nt	15.0	-4.7	1.3	nt
NC1CCc2cc(O)c(O)cc2C1 (stereo not given)	97.4	nt	69.1*	4.2	1.9	75.6*	Diaphorase 10uM=-2.2;Diaphorase 30uM=5.8
O=C1C=CC(=O)C=C1	99.1	nt	53.8	81.7*	5.3	nt	A3G conf=88.3*;UDG ctr A3G=-2.8
C=C1C(=O)OC2CC(C)C3C=CC(=O)C3(C)C(O)C12 (stereo not given)	nt	nt	21.5	nt	nt	nt
C=CCn1c(O)c(C(CC)=Nc2cccc(C(F)(F)F)c2)c(=O)[nH]c1=O	108.1	6.4	20.5	-2.9	-1.2	nt
CCCN1CCc2cccc3c2[C@H]1Cc1ccc(O)c(O)c1-3	33.0*	nt	86.2*	22.6	-9.8	82.4*	Diaphorase 10uM=28.1;Diaphorase 30uM=10.7
Cc1ccc(C)c(Cn2c(C(=O)O)c(C=O)c3ccccc32)c1	110.2	3.7	0.1	-2.4	0.8	nt
C=C1C(=O)O[C@@H]2C[C@@H](C)[C@@H]3C=CC(=O)[C@@]3(C)[C@@H](OC(=O)CC(=O)O[C@H]3[C@@H]4C(=C)C(=O)O[C@@H]4C[C@@H](C)[C@@H]4C=CC(=O)[C@]43C)[C@H]12	109.4	nt	68.2*	-3.0	1.5	55.9*	Diaphorase 10uM=-6.4;Diaphorase 30uM=-2.9
c1ccc(-c2ccc(CN3Cc4ccccc4-n4nncc4C3)cc2)cc1	nt	nt	-9.1	nt	nt	nt
COC(=O)C1=C(c2ccc(-c3ccccc3)c(F)c2)C[C@@H]2CC[C@H]1N2C(=O)NC1Cc2ccccc2C1	99.4	nt	3.8	-10.7	-1.0	nt
CN(C)c1ccc(C=C2C(=O)NC(=O)NC2=O)cc1	nt	nt	26.3	nt	nt	nt
SMILES	Yeast superoxide	M18AAP inhibitor	PfGluPho inh	A3G deaminase	A3A deaminase	PfGluPho conf	others
CC(C)(C)c1ccc(C(=O)C2CCCN(Cc3ccon3)C2)cc1 (stereo not given)	94.0	-1.6	-1.8	1.7	-1.5	nt
O=C1C(Cc2cnc[nH]2)NC(=S)N1c1ccccc1 (stereo not given)	91.4	5.9	12.3	1.9	1.6	nt
CNC(=O)Oc1ccc(-c2cn3cc(C)ccc3n2)cc1	103.5	-0.1	62.2*	-8.4	-1.2	47.4
CC(CN(C)C1CCN(C)CC1)c1ccccc1 (stereo not given)	99.0	-9.1	-22.9	-1.1	-5.1	nt
CN1CCc2nc(SCc3cccc(Br)c3)c(C#N)cc2C1	88.0	6.8	6.5	-1.5	-1.6	nt
Cc1ncoc1C(=O)NCC1=C(c2ccc(S(C)(=O)=O)cc2)C[C@@H]2CC[C@H]1N2CCOc1ccccc1	nt	nt	-14.8	nt	nt	nt
CC1=NN=C(c2ccc(N)cc2)c2cc3c(cc2C1)OCO3	96.5	nt	44.2	-3.2	-1.1	9.3
CN(C)c1ccc(C=C2C(=O)NC(=S)NC2=O)cc1	nt	nt	68.8*	nt	nt	41.0
Clc1ccc(-c2nc3ccc(Cl)cn3c2CN2CCOCC2)cc1	97.8	-5.6	60.2*	-1.6	-0.3	32.5
COc1cc(OC)c(OC)cc1CNCCc1ccc2c(c1)OCO2	119.9	2.6	-10.0	-1.2	0.3	nt
Cc1nc2c(=O)n(C)c(=O)nc-2n(C)n1	114.4	1.1	120.2*	-2.7	1.6	109.2*	Diaphorase 10uM=98.3*;Diaphorase 30uM=102.4*
CNC(=O)Oc1cccc(-c2cn3cc(Cl)ccc3n2)c1	94.0	-5.7	61.2*	-0.2	0.7	17.4
C[C@]12CCC3[C@@H](CC[C@@H]4C[C@H](O)CC[C@]34C)[C@@H]1CCC2=O (stereo not given in full)	66.4	nt	9.3	-7.1	-2.7	nt
c1cncc(C2Nc3cccc4cccc(c34)N2)c1	89.1	34.7*!	39.2	44.7*	22.4	nt	A3G conf=63.9*
C[C@@H]1CN([C@H](C)CO)C(=O)CCCn2cc(nn2)CO[C@H]1CN(C)C(=O)Oc1cccc2ccccc12	nt	nt	8.0	nt	nt	nt
CCCCCCCCn1sccc1=O	86.5	nt	91.6*	-18.1	-1.5	77.9*	Diaphorase 10uM=-9.2;Diaphorase 30uM=-9.1
COc1cc(O)c(C(=O)O)c(-c2cc(O)c(O)cc2C)c1	80.1	nt	104.7*	15.3	1.9	107.0*	Diaphorase 10uM=38.0;Diaphorase 30uM=24.9
CCC(COC(=O)NC)NC(=O)Oc1cccc(C)c1 (stereo not given)	107.8	0.9	-24.1	-1.2	-4.9	nt
CCn1c(C)c(C(=O)Nc2ccc(OC)cc2)c2cc(OC)ccc21	93.4	-4.7	66.3*	-9.1	-2.4	25.5
O=C1C(=O)c2ccccc2-c2ccccc21	77.8	20.7	116.8*	-1.1	0.0	97.0*	Diaphorase 10uM=88.4*;Diaphorase 30uM=89.7*
CCOC(=O)C(O)(c1ccc(NC(=O)c2ccc(Cl)c(Cl)c2)cc1)C(F)(F)F (stereo not given)	116.0	0.1	62.4*	-9.6	-2.7	-27.4
